Measured values reported in the supplement of paper PMC10849652.
About 8,800 targets were measured; listed, in parts, are those with a hit and a random draw of the rest. About 0.5% of all pairs of compound and target were hits.

How the values were obtained:
Experiment in all cases: log2 fold change, soluble protein after heating vs DMSO (PISA); higher = thermal stabilisation; K562 lysate, 10 uM; active = over 0.2 and 3.5 SD of the protein, either way, in both replicates (recomputed)
vemurafenib = compound: CCCS(=O)(=O)Nc1ccc(F)c(C(=O)c2c[nH]c3ncc(-c4ccc(Cl)cc4)cc23)c1F [vemurafenib]
In short: (§1)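 Soluble protein was defined as the supernatant remaining after 21,000xg for 90 min, following pooling of heated aliquots and adjustment to 0.5% NP-40 at 4°C. Before that, crude K562 extract at 1 mg/mL protein in PBS pH 7.4 with 1 mM MgCl2 was treated with 10 μM compound for 30 min and heated for 3 min across 48°C-58°C. Quantification used TMTpro 16plex LC-MS/MS with channel sums equalised, and values are log-two fold changes in thermal stability relative to solvent controls from duplicates.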

[1] = compound: CCCS(=O)(=O)Nc1ccc(F)c(C(=O)c2c[nH]c3ncc(Cl)cc23)c1F
In short: as §1

barasertib = compound: CCN(CCCOc1ccc2c(Nc3cc(CC(=O)Nc4cccc(F)c4)[nH]n3)ncnc2c1)CCOP(=O)(O)O [barasertib]
In short: as §1

[2] = compound: CC[C@@H]1C(=O)N(C)c2cnc(Nc3ccc(C(=O)NC4CCN(C)CC4)cc3OC)nc2N1C1CCCC1
In short: as §1

volasertib = compound: CC[C@@H]1C(=O)N(C)c2cnc(Nc3ccc(C(=O)N[C@H]4CC[C@H](N5CCN(CC6CC6)CC5)CC4)cc3OC)nc2N1C(C)C [volasertib]
In short: as §1

[3] = compound: CCn1c(C(=O)N(C2CC2)C2CC2)cc2c3c(ncn3C)c(Nc3cc(C)n(C)n3)nc21
In short: as §1

[4] = compound: CCn1cc(-c2ccnc3[nH]c(-c4cccc(CN(C)C)c4)cc23)c(-c2ccc(NC(=O)N(C)C)cc2)n1
In short: as §1

[5] = compound: CN1CCC(CNc2ccc3ncc(-c4cccc(OC(F)(F)F)c4)n3n2)CC1
In short: as §1

saracatinib = compound: CN1CCN(CCOc2cc(OC3CCOCC3)c3c(Nc4c(Cl)ccc5c4OCO5)ncnc3c2)CC1 [saracatinib]
In short: as §1

sotrastaurin = compound: CN1CCN(c2nc(C3=C(c4c[nH]c5ccccc45)C(=O)NC3=O)c3ccccc3n2)CC1 [sotrastaurin]
In short: as §1

alvocidib = compound: CN1CC[C@H](c2c(O)cc(O)c3c(=O)cc(-c4ccccc4Cl)oc23)[C@H](O)C1 [alvocidib]
In short: as §1

Tubastatin A = compound: CN1CCc2c(c3ccccc3n2Cc2ccc(C(=O)NO)cc2)C1 [Tubastatin A]
In short: as §1

[6] = compound: CNC(=O)C1=CC=CC=C1NC2=NC(=NC=C2Cl)NC3=C(C=C(C=C3)N4CCOCC4)OC
In short: as §1

defactinib = compound: CNC(=O)c1ccc(Nc2ncc(C(F)(F)F)c(NCc3nccnc3N(C)S(C)(=O)=O)n2)cc1 [defactinib]
In short: as §1

[7] = compound: CNc1nc(-c2ccc3c(N)n[nH]c3c2)cc(N2C[C@@H](C(=O)NC3CCCCC3)CC[C@H]2C)n1
In short: as §1

encorafenib = compound: COC(=O)N[C@@H](C)CNc1nccc(-c2cn(C(C)C)nc2-c2cc(Cl)cc(NS(C)(=O)=O)c2F)n1 [encorafenib]
In short: as §1

[8] = compound: COC(=O)[C@H](CCSC)NC(=O)C1=C(C=C(C=C1)NC[C@H](CS)N)C2=CC=CC=C2
In short: as §1

alisertib = compound: COc1cc(Nc2ncc3c(n2)-c2ccc(Cl)cc2C(c2c(F)cccc2OC)=NC3)ccc1C(=O)O [alisertib]
In short: as §1

[9] = compound: COc1cc2nc(-c3cc(F)ccc3O)nc(N[C@@H]3CNC[C@H]3C(C)(C)O)c2cc1OC
In short: as §1

gefitinib = compound: COc1cc2ncnc(Nc3ccc(F)c(Cl)c3)c2cc1OCCCN1CCOCC1 [gefitinib]
In short: as §1

Measured: log2 fold change

MARK2 (UniProt E9PC69)
inactive: vemurafenib 0.015 | [1] -0.005 | barasertib 0.027 | [2] 0 | volasertib 0.028 | [3] -0.015 | [4] -0.013 | [5] -0.22 | saracatinib 0.021 | sotrastaurin -0.026 | alvocidib -0.032 | Tubastatin A -0.049 | [6] -0.187 | defactinib -0.087 | [7] 0.056 | encorafenib 0.181 | [8] 0.211 | alisertib 0.021 | [9] 0.01 | gefitinib -0.03

MED16 (UniProt Q9Y2X0)
inactive: vemurafenib -0.059 | [1] 0.008 | barasertib -0.113 | [2] -0.04 | volasertib -0.036 | [3] 0.056 | [4] 0.177 | [5] -0.189 | saracatinib -0.014 | sotrastaurin -0.018 | alvocidib 0.01 | Tubastatin A -0.093 | [6] 0.02 | defactinib -0.014 | [7] 0.004 | encorafenib -0.011 | [8] 0.038 | alisertib -0.015 | [9] -0.004 | gefitinib 0.019

KIF4A (UniProt O95239)
Sequence of UniProt O95239 (O95239 whole entry, looked up): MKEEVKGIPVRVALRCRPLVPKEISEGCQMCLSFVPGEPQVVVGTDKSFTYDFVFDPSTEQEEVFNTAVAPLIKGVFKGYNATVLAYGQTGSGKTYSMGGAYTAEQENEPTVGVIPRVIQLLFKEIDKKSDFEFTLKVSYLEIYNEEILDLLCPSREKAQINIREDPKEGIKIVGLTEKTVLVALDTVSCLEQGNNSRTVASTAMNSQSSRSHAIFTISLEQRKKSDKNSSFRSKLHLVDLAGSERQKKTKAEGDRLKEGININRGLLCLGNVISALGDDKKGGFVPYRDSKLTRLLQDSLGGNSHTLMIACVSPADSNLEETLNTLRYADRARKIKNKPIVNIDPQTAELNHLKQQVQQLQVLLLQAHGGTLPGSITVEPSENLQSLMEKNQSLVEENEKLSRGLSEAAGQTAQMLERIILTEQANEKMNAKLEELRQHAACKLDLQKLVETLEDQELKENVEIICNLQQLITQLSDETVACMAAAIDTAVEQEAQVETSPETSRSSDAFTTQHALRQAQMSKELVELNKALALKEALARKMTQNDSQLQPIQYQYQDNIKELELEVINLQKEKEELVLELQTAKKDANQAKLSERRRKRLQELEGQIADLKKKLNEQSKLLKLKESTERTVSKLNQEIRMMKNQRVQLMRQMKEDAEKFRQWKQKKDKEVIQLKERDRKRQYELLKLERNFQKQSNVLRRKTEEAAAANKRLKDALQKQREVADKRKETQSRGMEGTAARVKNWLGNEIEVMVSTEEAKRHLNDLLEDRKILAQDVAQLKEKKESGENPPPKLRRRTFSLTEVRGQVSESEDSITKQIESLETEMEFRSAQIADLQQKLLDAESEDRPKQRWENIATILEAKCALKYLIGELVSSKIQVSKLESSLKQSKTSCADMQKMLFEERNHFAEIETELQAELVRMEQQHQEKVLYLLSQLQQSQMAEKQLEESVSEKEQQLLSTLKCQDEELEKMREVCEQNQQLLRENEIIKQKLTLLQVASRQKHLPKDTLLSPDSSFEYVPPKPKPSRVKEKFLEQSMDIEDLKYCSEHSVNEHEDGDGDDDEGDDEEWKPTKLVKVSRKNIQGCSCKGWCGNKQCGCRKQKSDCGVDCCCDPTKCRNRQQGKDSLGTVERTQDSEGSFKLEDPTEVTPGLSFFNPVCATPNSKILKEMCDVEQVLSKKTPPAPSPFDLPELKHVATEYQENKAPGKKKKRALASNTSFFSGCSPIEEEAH
inactive: vemurafenib 0.005 | [1] 0.035 | barasertib -0.02 | [2] -0.021 | volasertib -0.055 | [3] 0.003 | [4] 0.013 | [5] -0.07 | saracatinib 0.007 | sotrastaurin -0.003 | alvocidib 0.006 | Tubastatin A -0.145 | [6] 0.022 | defactinib 0.006 | [7] 0.005 | encorafenib -0.014 | [8] 0.154 | alisertib -0.041 | [9] -0.035 | gefitinib -0.018

LARS2 (UniProt Q15031)
Sequence of UniProt Q15031 (Q15031 whole entry, looked up): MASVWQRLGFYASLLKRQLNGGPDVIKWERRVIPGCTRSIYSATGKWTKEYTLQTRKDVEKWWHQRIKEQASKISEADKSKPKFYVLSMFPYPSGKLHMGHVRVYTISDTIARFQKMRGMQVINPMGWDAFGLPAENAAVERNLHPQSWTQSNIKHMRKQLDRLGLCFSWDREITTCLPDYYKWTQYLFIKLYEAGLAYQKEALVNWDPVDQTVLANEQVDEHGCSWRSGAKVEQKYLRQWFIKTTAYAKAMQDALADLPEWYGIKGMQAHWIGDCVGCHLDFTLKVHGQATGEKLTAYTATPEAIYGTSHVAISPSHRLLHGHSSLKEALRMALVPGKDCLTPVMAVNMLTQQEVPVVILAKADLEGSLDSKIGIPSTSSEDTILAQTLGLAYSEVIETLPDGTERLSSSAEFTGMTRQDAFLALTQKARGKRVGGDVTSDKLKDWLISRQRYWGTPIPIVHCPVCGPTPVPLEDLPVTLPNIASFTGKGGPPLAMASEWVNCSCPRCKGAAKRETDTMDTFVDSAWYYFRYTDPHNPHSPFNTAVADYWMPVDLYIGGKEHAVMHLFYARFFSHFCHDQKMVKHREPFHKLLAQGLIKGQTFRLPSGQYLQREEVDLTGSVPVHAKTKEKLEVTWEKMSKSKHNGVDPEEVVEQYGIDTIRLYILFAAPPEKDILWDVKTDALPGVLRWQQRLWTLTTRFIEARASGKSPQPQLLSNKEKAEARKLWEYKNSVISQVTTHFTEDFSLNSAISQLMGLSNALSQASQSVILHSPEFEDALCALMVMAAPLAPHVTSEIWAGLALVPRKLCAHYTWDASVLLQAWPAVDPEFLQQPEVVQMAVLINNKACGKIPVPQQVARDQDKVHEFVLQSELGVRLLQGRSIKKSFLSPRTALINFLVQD
inactive: vemurafenib -0.015 | [1] 0.007 | barasertib 0.077 | [2] -0.103 | volasertib -0.081 | [3] 0.061 | [4] 0.024 | [5] -0.073 | saracatinib 0.029 | sotrastaurin 0.072 | alvocidib 0.021 | Tubastatin A -0.06 | [6] -0.047 | defactinib 0.013 | [7] -0.088 | encorafenib 0.038 | [8] -0.115 | alisertib 0.051 | [9] 0.007 | gefitinib 0.012

KIF11 (UniProt P52732)
Sequence of UniProt P52732 (P52732 whole entry, looked up): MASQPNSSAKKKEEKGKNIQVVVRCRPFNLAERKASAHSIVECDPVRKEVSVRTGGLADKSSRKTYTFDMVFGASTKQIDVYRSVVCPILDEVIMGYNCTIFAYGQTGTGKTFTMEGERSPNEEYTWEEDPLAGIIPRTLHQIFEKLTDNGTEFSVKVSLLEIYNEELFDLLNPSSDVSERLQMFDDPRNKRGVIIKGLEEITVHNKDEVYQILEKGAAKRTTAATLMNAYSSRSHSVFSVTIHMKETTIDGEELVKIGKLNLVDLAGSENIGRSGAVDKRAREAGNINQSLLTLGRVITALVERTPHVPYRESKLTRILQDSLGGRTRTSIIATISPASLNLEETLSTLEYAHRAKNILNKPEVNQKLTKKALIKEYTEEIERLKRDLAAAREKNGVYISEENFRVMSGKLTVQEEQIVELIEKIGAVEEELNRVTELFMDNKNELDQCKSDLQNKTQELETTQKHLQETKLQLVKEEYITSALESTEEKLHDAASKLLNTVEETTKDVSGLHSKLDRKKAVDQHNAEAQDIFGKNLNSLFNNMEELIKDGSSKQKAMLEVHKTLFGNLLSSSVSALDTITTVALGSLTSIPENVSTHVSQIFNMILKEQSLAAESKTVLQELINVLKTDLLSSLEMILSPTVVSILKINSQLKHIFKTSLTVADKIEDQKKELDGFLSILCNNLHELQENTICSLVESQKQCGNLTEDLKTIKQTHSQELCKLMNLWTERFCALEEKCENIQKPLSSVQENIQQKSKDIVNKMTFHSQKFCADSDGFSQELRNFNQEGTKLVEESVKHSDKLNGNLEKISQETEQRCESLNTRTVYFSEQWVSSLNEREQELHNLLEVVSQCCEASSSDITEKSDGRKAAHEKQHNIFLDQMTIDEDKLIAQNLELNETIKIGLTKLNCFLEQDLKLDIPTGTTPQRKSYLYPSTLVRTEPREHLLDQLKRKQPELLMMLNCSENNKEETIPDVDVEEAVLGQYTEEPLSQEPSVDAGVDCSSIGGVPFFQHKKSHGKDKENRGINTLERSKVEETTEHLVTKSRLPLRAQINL
inactive: vemurafenib -0.027 | [1] 0.003 | barasertib 0.023 | [2] -0.011 | volasertib -0.024 | [3] 0.025 | [4] -0.055 | [5] 0.018 | saracatinib 0.023 | sotrastaurin 0.026 | alvocidib 0.008 | Tubastatin A -0.107 | [6] 0.035 | defactinib -0.007 | [7] -0.022 | encorafenib 0.034 | [8] 0.032 | alisertib -0.013 | [9] -0.003 | gefitinib 0.016

LUC7L (UniProt Q9NQ29)
active: alvocidib -0.259
inactive: vemurafenib 0.019 | [1] -0.014 | barasertib 0.024 | [2] -0.072 | volasertib 0.028 | [3] -0.004 | [4] 0.172 | [5] -0.008 | saracatinib -0.013 | sotrastaurin -0.068 | Tubastatin A 0.015 | [6] -0.117 | defactinib -0.075 | [7] 0.002 | encorafenib 0.065 | [8] -0.039 | alisertib 0.033 | [9] 0.01 | gefitinib 0.037

MAP3K4 (UniProt Q9Y6R4)
inactive: vemurafenib 0.006 | [1] 0.007 | barasertib 0.107 | [2] 0.145 | volasertib 0.167 | [3] 0.012 | [4] 0.047 | [5] 0.015 | saracatinib 0.005 | sotrastaurin -0.014 | alvocidib -0.027 | Tubastatin A -0.113 | defactinib 0.071 | [7] -0.018 | encorafenib -0.171 | [8] 0.128 | alisertib -0.028 | [9] -0.045 | gefitinib 0.081
active: [6] 0.366

LSS (UniProt P48449)
active: volasertib 0.434
inactive: vemurafenib 0.016 | [1] -0.009 | barasertib 0.044 | [2] -0.078 | [3] -0.009 | [4] -0.09 | [5] 0.123 | saracatinib -0.043 | sotrastaurin 0 | alvocidib -0.011 | Tubastatin A 0.021 | [6] -0.03 | defactinib -0.026 | [7] 0.021 | encorafenib 0.031 | [8] 0.02 | alisertib 0.011 | [9] 0.032 | gefitinib 0.055

MAPK14 isoform 2 (UniProt Q16539)
inactive: vemurafenib 0.189 | [1] 0.046 | barasertib 0.079 | [2] -0.076 | volasertib -0.078 | [3] 0.003 | [4] 0.303 | [5] -0.101 | saracatinib 0.192 | sotrastaurin -0.029 | alvocidib 0.154 | Tubastatin A -0.121 | [6] 0.299 | defactinib 0.01 | [7] -0.041 | encorafenib 0.454 | [8] 0.257 | alisertib -0.065 | [9] -0.004 | gefitinib 0.144

MPI (UniProt P34949)
inactive: vemurafenib 0.013 | [1] 0.007 | barasertib 0.008 | [2] 0.014 | volasertib -0.02 | [3] -0.011 | [4] 0.149 | [5] -0.067 | saracatinib -0.028 | sotrastaurin 0.025 | alvocidib 0.051 | Tubastatin A 0.024 | [6] -0.02 | defactinib -0.007 | [7] 0.035 | encorafenib -0.01 | alisertib 0.018 | [9] 0.01 | gefitinib -0.014
active: [8] 0.477

MAPKAPK3 (UniProt Q16644)
Sequence of UniProt Q16644 (Q16644 whole entry, looked up): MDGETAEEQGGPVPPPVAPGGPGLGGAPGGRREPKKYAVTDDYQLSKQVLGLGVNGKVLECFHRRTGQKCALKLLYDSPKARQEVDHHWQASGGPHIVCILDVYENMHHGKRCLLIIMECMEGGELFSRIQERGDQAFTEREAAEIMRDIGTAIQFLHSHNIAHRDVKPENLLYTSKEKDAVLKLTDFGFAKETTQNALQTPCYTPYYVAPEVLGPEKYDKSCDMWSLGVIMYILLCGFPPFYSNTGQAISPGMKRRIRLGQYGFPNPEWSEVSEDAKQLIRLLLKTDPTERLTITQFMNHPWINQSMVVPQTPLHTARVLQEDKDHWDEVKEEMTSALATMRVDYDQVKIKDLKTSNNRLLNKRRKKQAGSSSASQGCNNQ
inactive: vemurafenib -0.02 | [1] -0.018 | barasertib 0.015 | [2] -0.145 | volasertib 0.002 | [3] 0.028 | [4] -0.001 | [5] -0.067 | saracatinib 0.003 | sotrastaurin -0.014 | alvocidib 0.038 | Tubastatin A -0.125 | [6] 0.015 | defactinib 0.033 | [7] -0.11 | encorafenib -0.015 | [8] 0.055 | alisertib -0.055 | [9] 0.006 | gefitinib 0.148

MRPL28 (UniProt Q13084)
inactive: vemurafenib 0.005 | [1] 0.009 | barasertib 0.053 | [2] -0.06 | volasertib 0.019 | [3] 0.024 | [5] -0.356 | saracatinib -0.016 | sotrastaurin 0.055 | alvocidib 0.261 | Tubastatin A -0.074 | [6] -0.11 | defactinib 0.039 | [7] 0.001 | encorafenib 0.026 | [8] -0.026 | alisertib 0.045 | [9] -0.02 | gefitinib 0.072
active: [4] 0.411

KSR1 (UniProt Q8IVT5)
Sequence of UniProt Q8IVT5 (Q8IVT5 whole entry, looked up): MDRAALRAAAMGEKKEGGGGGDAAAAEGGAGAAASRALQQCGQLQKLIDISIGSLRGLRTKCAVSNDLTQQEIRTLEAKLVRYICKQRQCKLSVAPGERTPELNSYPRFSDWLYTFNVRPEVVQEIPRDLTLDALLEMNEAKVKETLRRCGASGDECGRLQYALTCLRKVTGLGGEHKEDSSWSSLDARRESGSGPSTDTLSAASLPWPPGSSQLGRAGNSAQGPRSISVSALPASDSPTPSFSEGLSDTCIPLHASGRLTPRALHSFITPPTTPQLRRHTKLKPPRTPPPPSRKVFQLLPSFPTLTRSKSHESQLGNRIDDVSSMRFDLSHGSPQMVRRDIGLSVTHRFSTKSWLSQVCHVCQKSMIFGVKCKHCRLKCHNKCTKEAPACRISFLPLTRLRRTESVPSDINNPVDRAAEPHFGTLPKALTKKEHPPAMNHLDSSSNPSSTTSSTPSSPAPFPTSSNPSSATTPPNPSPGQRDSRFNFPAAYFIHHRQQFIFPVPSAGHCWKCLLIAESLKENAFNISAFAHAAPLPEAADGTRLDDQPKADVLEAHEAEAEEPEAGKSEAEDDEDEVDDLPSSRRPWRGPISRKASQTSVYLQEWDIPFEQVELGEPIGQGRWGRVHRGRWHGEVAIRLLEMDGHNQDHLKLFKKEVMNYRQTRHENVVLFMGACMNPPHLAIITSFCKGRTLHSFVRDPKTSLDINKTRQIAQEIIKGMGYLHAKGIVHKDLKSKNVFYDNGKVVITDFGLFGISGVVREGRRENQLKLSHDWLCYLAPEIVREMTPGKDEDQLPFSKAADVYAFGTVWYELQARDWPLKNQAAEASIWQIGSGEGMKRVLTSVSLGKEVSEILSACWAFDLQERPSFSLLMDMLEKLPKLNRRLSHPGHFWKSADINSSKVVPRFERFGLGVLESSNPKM
inactive: vemurafenib 0.021 | [1] 0.049 | barasertib -0.022 | [2] -0.009 | volasertib 0.016 | [3] 0.009 | [4] 0.187 | [5] -0.056 | saracatinib -0.003 | sotrastaurin -0.065 | alvocidib 0.214 | Tubastatin A -0.086 | [6] -0.042 | defactinib -0.045 | [7] -0.038 | encorafenib 0.075 | [8] 0.257 | alisertib 0.028 | [9] 0.115 | gefitinib -0.016

MED13L (UniProt Q71F56)
inactive: vemurafenib -0.043 | [1] -0.012 | barasertib 0.028 | [2] 0.01 | volasertib -0.058 | [3] 0.038 | [4] -0.023 | [5] 0.064 | saracatinib -0.037 | sotrastaurin -0.018 | alvocidib 0.042 | Tubastatin A -0.069 | [6] 0.016 | defactinib -0.011 | [7] -0.004 | encorafenib 0.02 | [8] 0.021 | alisertib -0.084 | [9] -0.005 | gefitinib 0.01

MBOAT2 (UniProt Q6ZWT7)
Sequence of UniProt Q6ZWT7 (Q6ZWT7 whole entry, looked up): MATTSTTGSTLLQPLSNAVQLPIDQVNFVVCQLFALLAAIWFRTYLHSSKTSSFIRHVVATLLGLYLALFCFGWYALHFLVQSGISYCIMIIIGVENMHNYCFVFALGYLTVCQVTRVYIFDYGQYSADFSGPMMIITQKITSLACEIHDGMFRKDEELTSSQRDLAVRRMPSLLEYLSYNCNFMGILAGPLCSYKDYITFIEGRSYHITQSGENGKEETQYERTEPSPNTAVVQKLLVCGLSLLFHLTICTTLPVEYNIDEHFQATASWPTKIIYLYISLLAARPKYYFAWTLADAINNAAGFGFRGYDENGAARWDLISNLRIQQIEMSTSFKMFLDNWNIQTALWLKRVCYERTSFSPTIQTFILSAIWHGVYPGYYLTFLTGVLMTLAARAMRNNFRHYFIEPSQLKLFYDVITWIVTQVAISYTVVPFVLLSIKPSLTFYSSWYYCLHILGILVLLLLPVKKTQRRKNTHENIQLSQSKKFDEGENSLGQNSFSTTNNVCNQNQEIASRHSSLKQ
inactive: vemurafenib 0.02 | [1] -0.01 | barasertib 0.121 | [2] 0.159 | volasertib -0.103 | [3] -0.015 | [4] -0.251 | [5] 0.026 | saracatinib 0.045 | sotrastaurin 0.284 | alvocidib -0.024 | Tubastatin A 0 | [6] 0.079 | defactinib 0.002 | [7] -0.025 | encorafenib 0.156 | [8] -0.073 | alisertib -0.003 | [9] 0.034 | gefitinib 0.064
